A selection: hits, their analogues and other compounds. The true share with any hit is near 3.5%.
FBW7 activator – FBW7 E3 ligase activators, primary screen, biochemical, AlphaScreen, human; hit rate 0.13% among 650,000; AlphaScreen FBW7–phospho-cyclin E peptide binding, activator screen; normalized activity (activation), % at 26.1 µM; F-box/WD repeat-containing protein 7 (Homo sapiens), Q969H0; in the data active = normalized activity above about 1.9%;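 also: purified mutant Fbw7 with reduced substrate affinity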
TEAD-YAP block – TEAD-YAP interaction inhibition, primary screen, TEAD-YAP interaction inhibitor project, luminescence, HEK-TIYL cells | TEAD-Gal4/YAP UAS-luciferase luminescence | inhibition, % at 9.12 µM | hit rate 1.4% among 640,000 | AID 1259422, 2018; in the data active = inhibition above about 32%;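 also: 0% = median of test compound wells and 100% = reference inhibitor wells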
MITF primary – MITF inhibitors, primary screen, biochemical, AlphaScreen, human | AlphaScreen MITF homodimerization, bead proximity signal | inhibition, % at 2.6 µM | hit rate 0.91% among 650,000 | AID 1259374, 2018; in the data active = inhibition above about 50%;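 also: 0% = vehicle wells with protein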
Target sequence (O75030 whole entry, looked up): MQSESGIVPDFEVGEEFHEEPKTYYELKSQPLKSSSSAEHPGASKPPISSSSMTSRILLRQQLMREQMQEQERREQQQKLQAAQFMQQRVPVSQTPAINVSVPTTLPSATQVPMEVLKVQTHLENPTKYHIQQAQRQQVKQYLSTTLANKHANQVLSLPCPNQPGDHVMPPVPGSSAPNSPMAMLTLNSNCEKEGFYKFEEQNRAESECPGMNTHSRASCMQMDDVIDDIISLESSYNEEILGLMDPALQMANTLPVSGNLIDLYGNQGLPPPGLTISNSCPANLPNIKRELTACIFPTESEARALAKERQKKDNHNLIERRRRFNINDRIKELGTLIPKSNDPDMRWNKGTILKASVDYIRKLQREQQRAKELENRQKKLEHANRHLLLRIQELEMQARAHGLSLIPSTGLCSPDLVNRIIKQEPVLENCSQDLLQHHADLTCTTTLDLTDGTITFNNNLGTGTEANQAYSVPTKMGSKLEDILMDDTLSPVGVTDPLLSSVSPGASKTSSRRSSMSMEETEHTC
GPR151 activ – activators of human GPR151, primary screen, cell-based, PathHunter beta-arrestin, luminescence; G-protein coupled receptor 151 (Homo sapiens), Q8TDV0; PathHunter beta-arrestin GPR151 cells; activation, % at 11.2 µM; hit rate 1% among 650,000; AID 1508602, 2020; in the data active = activation above about 4.9%;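 also: 0% = median of compound wells and 100% = cells with positive control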
MITF confirm – MITF inhibitors, retest of hits, confirmation, biochemical, AlphaScreen, triplicate; shares compounds with MITF primary; AlphaScreen MITF homodimerization, biotin/His-MITF beads; inhibition, % at 2.6 µM; hit rate 16% among 4,700; AID 1259372, 2018;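 active = inhibition above a cutoff derived from the DMSO control wells, cut at about 28% in these data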;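 also: 0% = MITF dimer wells with DMSO only; inhibitors lower the bead chemiluminescence by keeping MITF from dimerizing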
AlphaScreen DR – AlphaScreen optical interference compounds, dose response, counter-screen, biochemical, HTS. shares compounds with MITF primary. AlphaScreen optical interference counterscreen, cell-free. IC50, µM. hit rate 6% among 480. AID 1259373, 2018; call rule not given here
AlphaScreen intf2 – AlphaScreen optical interference compounds, counter-screen for MITF inhibitor project, biochemical, triplicate; shares compounds with MITF primary; inhibition, % at 2.6 µM; LysRS AlphaScreen counterscreen, signal interference; hit rate 7.6% among 4,700;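 active = inhibition above a cutoff derived from the DMSO control wells, cut at about 30% in these data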
* marks the source's active call; other numbers are inactive results; nt = no result shown.

SMILES	FBW7 activator	TEAD-YAP block	MITF primary	GPR151 activ	MITF confirm	AlphaScreen intf2	others
C=CCn1c(=O)c2c(nc3n(-c4ccc(Cl)cc4)c(C)c(C)n23)n(C)c1=O	0.3	11.4	12.5	-1.0	nt	nt
CC(C)(C)c1ccc(C(=O)NC(=S)Nc2ccc(S(N)(=O)=O)cc2)cc1	0.2	-5.1	11.1	-0.4	nt	nt
CS(=O)(=O)c1ccc(F)c(NC(=O)CCC(=O)O)c1	0.0	-0.7	24.0	1.6	nt	nt
Cc1ccccc1CN1CCN(C(=O)CCC2CCCC2)CC1	0.2	10.5	53.3*	0.2	-8.0	-1.3
COCCNc1ccc2ncc(-c3ccc(F)cc3)n2n1	0.0	14.1	-8.7	-0.1	nt	nt
Clc1ccccc1CN1CCN(CC2CC3C=CC2C3)CC1 (stereo unspecified)	-0.1	5.3	73.8*	0.1	-5.0	1.8
Cn1c(N/N=C\c2cccc(O)c2)cc(=O)n(C)c1=O	0.0	8.7	4.1	3.4	nt	nt
CCN(CC)C(=O)C1CCCN(Cc2cccc(OC)c2OC)C1 (stereo unspecified)	0.0	6.4	10.4	-0.7	nt	nt
CC(=O)N1CN2CN(C(C)=O)CC(C(O)c3ccc([N+](=O)[O-])cc3)(C2)C1 (stereo unspecified)	0.6	-11.8	15.4	-1.0	nt	nt
COc1ccc(NS(=O)(=O)c2cc(C(=O)Nc3ccccc3)ccc2OC)cc1	0.2	1.8	-1.4	-0.6	nt	nt
O=S(=O)(c1ccccc1)N(CC(O)CN1CCCC1)c1cccc2ccccc12 (stereo unspecified)	0.1	1.7	0.1	3.0	nt	nt
CC1=C(C(=O)Nc2ccc(F)cc2)C(c2ccsc2)C2=C(CC(C)(C)CC2=O)N1 (stereo unspecified)	0.1	-7.0	-15.1	1.5	nt	nt
Cc1oc(-c2ccccc2Cl)nc1CSCC(=O)NC1CCCC1	0.0	-3.8	6.3	1.9	nt	nt
CC(C)Sc1ccc(-c2ccccc2C=O)cn1	0.5	-0.3	113.7*	0.3	6.2	7.9
Cc1[nH][nH]c(=O)c1N=Nc1ccc(S(=O)(=O)N2CCOCC2)cc1	-0.1	-6.5	-6.0	-2.8	nt	nt
O=C(N/N=C/c1cccc2cccnc12)c1cccc([N+](=O)[O-])c1	-0.1	4.8	53.0*	-2.7	55.8*	100.3*
O=[N+]([O-])c1cccc(C2SCCN2S(=O)(=O)c2ccc(I)cc2)c1 (stereo unspecified)	-0.1	-4.8	3.3	0.2	nt	nt
O=C1NC(=S)N/C1=C\c1ccc([N+](=O)[O-])o1	-0.2	-17.9	67.5*	0.7	67.3*	14.5	AlphaScreen DR=>7.74
COc1cccc(CN2CCN(Cc3ccccc3C(F)(F)F)CC2)c1OC	-0.2	-8.8	67.1*	-0.2	-0.1	9.4
CN1CC(=O)N2CCN(C(=O)NC3CCCCC3)C[C@@H]2C1=O	-0.3	0.7	73.6*	0.4	73.8*	-4.5	AlphaScreen DR=>6.48
CCSc1ccc(-c2ccccn2)nn1	-0.2	-38.5	82.4*	-3.3	76.1*	96.5*
COc1cccc(CN2CCN(C(=O)c3cccnc3)CC2)c1OC	-0.2	-0.2	76.9*	-1.2	9.3	11.3
CCCn1nnc(NC(=O)c2cccc(C)c2OC)n1	1.2	-5.7	13.2	1.5	nt	nt
c1ccc(C2CCC(NCCc3ccccn3)CC2)cc1 (stereo unspecified)	0.9	-14.4	58.7*	0.0	-20.4	-9.3
COc1cccc(C2=NS(=O)(=O)N(C)C(C(=O)Nc3cccc(C(C)=O)c3)=C2)c1	0.1	8.7	12.0	0.2	nt	nt
SMILES	FBW7 activator	TEAD-YAP block	MITF primary	GPR151 activ	MITF confirm	AlphaScreen intf2	others
O=S(=O)(c1ccccc1)N1CCN(Cc2ccco2)CC1	0.5	-3.0	49.0	0.8	nt	nt
COc1cc(OC)c(OC)cc1CN1CCN(CC2CC3C=CC2C3)CC1 (stereo unspecified)	-0.2	-4.4	56.9*	0.9	-6.4	-8.2
N/C(=N\OC(=O)c1ccccc1)c1ccc(Cn2cc(C(F)(F)F)ccc2=O)cc1	0.1	2.1	53.7*	0.1	10.2	11.6
CC1CCN(S(=O)(=O)c2ccc(F)c(C(=O)Nc3ccc(F)cc3)c2)CC1	0.0	-11.0	-9.4	0.4	nt	nt
COc1cc(CNC2CCCCC2)cc(OC)c1	0.3	15.8	51.9*	-0.8	-9.4	-10.2
CCOc1cc2oc(=O)cc(CC)c2cc1Cl	-0.1	4.5	3.1	-0.1	nt	nt
COc1ccccc1CN1CCN(C2CCC(c3ccccc3)CC2)CC1 (stereo unspecified)	-0.2	-26.8	71.3*	1.7	-4.4	2.8
Cc1ccccc1CN1CCN(Cc2ccccn2)CC1	0.0	-14.5	79.5*	1.3	13.4	21.1
OC1(c2cccnc2)CCN(Cc2cccc(F)c2)CC1	-0.2	4.9	6.7	-0.5	nt	nt
CN1CC(=O)N2CCN(C(=O)c3ccccc3Cl)C[C@@H]2C1=O	0.8	7.5	53.8*	-0.3	-1.9	-4.0
COc1cc(C2NC(=O)c3c(sc4c3CCN(C)C4)N2)ccc1O (stereo unspecified)	-0.1	15.8	2.7	-0.1	nt	nt
Cc1nn2c(nc(N3CCCCCC3)c3ccccc32)c1C=O	0.0	-10.3	61.6*	1.8	5.8	6.2
CCC(C)NCCOc1ccccc1F (stereo unspecified)	0.0	-6.9	52.9*	-0.3	-11.6	0.6
CN(C)CC(C)(C)CNC(=S)NCc1ccc2c(c1)OCO2	-0.3	9.5	53.9*	1.2	-0.5	-1.8
CCOc1ccc(C(=O)NCC2(c3cccs3)CC2)cc1	-0.1	-33.6	51.8*	1.1	-6.6	-6.6
Cc1cc2c(c(=O)[nH]1)C(=O)O/C2=C\c1ccco1	-1.2	0.2	61.5*	-0.2	62.3*	4.9	AlphaScreen DR=>9.3
CCC(C)C(=O)Nc1nnc(SCC(=O)NC2CCCC2)s1 (stereo unspecified)	0.0	5.1	13.3	-0.1	nt	nt
Cc1ccc(N[C@@H]2OC[C@@H](O)C(O)C2O)cc1N[C@@H]1OC[C@@H](O)C(O)C1O (stereo partly specified)	0.1	15.1	72.3*	-0.9	70.8*	13.0
CN(C)c1ccc(-c2nccnc2NS(=O)(=O)c2ccc(Cl)cc2)cc1	-0.6	0.6	-10.0	1.0	nt	nt
Fc1ccccc1N1CCN(Cc2ccccn2)CC1	-0.2	-11.1	55.7*	-0.5	-1.1	9.8
COC(=O)CSc1nnc(-c2ccco2)n1Cc1ccco1	-0.3	4.2	76.2*	0.1	57.9*	3.4	AlphaScreen DR=>6.48
CC(=O)Nc1ccc(Nc2nc(Nc3ccc(-n4ccnc4)cc3)nc3nc[nH]c23)cc1	-0.2	31.7	0.2	-1.4	nt	nt
c1ccc2c(Nc3nc(NCc4nc5ccccc5[nH]4)c4ncn(-c5ccsc5)c4n3)nccc2c1	1.1	26.8	61.6*	2.4	-6.8	10.9
NC1=NC(=O)/C(=C\c2ccc(-c3ccc(Cl)c([N+](=O)[O-])c3)o2)S1	0.2	0.8	-0.7	-0.3	nt	nt
COc1cc(-c2nc(C(N)=O)c3[nH]c(=O)n(-c4ccc(C)cc4)c3n2)cc(OC)c1OC	-0.1	6.3	-11.3	0.5	nt	nt

High-throughput results deposited in PubChem BioAssay by The Scripps Research Institute Molecular Screening Center.
